Growth inhibition data for nine molecules are collected here from PubChem BioAssay (NCI).

Test [1] can be described thus: NCI Yeast Anticancer Drug Screen. Data for the rad50 strain (AID 155).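 Also: 0% = growth of vehicle-only cultures of the same strain.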 To be noted: S. cerevisiae rad50 strain growth inhibition, hits give high values. The method, boiled down:
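Readout: growth inhibition relative to vehicle-treated cultures. Compound exposure was carried out in a genetically defined yeast strain deficient in DNA damage repair.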

Test [2] can be described thus: NCI Yeast Anticancer Drug Screen. Data for the mec2-1 strain (AID 157). Particulars: S. cerevisiae mec2-1 strain, hits give high values. The method, boiled down: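 Test agents were screened against the mec2-1 yeast strain, with defined DNA repair or cell cycle alteration. Growth was scored as inhibition against vehicle-only controls.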
Test [3] in a line: NCI Yeast Anticancer Drug Screen. Data for the sgs1 mgt1 strain (AID 161).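 Also: 0% = growth of cultures given vehicle only.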 To be noted: S. cerevisiae sgs1 mgt1 strain, hits give high values. The method, boiled down: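 Mutant yeast exposed to compound; growth scored against vehicle-only wells.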
A short description of test [4]: NCI Yeast Anticancer Drug Screen. Data for the cln2 rad14 strain (AID 165).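 Also: 0% = growth equal to vehicle treated cultures.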 To be noted: S. cerevisiae cln2 rad14 strain, hits give high values. The method, boiled down:
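Growth of compound-exposed yeast (cln2 rad14 genotype) measured and expressed as inhibition relative to vehicle.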

Test [5] is described as follows: NCI Yeast Anticancer Drug Screen. Data for the bub3 strain (AID 167). To be noted: S. cerevisiae bub3 mutant strain, hits give high values. The method, boiled down: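 Readout: yeast growth inhibition, expressed relative to vehicle-only wells. The test organism is a mutant strain from a panel with lesions in DNA repair or checkpoint genes.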
A short description of test [6]: NCI Yeast Anticancer Drug Screen. Data for the mlh1 rad18 strain (AID 175). To be noted: S. cerevisiae mlh1 rad18 strain growth inhibition, hits give high values. The essentials:
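In this whole-cell yeast screen, a strain with altered DNA damage repair is challenged with compound, and its growth is measured against matched vehicle-treated controls.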

Where [7] appears, read: at 5.0 µM (retest, dose inferred, filed as 0.5).
The mark [8] stands for this setting: at 50.0 µM (retest, dose inferred, filed as 5.0).

The panel holds about 79,000 compounds, 15% with a hit somewhere; the sample as a whole holds those more often. A number with no mark means an inactive call. Activity calls are given as the source filed them. Rule as the data show it: active = growth inhibition above about 70%; inactive = the rest.

As for `CCCCCCCCCCCCNCC#N`, the growth inhibition in test [1] (setting [7]) was 8%; in test [1] (setting [8]), 18%; in test [1] (at 50.0 µM), 89.9% (active); in test [2] (setting [7]), 11%; in test [2] (setting [8]), 10%; in test [2] (at 50.0 µM), 72.2% (active). The growth inhibition was -2% in test [3] (setting [7]); 17% in test [3] (setting [8]); 85.1% (active) in test [3] (at 50.0 µM); 0% in test [4] (setting [7]); 15% in test [4] (setting [8]); 48.4% in test [4] (at 50.0 µM). Further, the growth inhibition in test [5] (setting [7]) was 4%; in test [5] (setting [8]) it was 52%; in test [5] (at 50.0 µM), 83.5% (active); in test [6] (setting [7]), 5%; in test [6] (setting [8]) it was 29%; in test [6] (at 50.0 µM), 93% (active).
Consider `COc1ccc(/C=N/NS(=O)(=O)c2ccccc2)cc1`, for which the growth inhibition is 0% in test [1] (setting [7]); -2% in test [1] (setting [8]); 99.1% (active) in test [1] (at 50.0 µM); -2% in test [2] (setting [7]); 4% in test [2] (setting [8]); 99.3% (active) in test [2] (at 50.0 µM). Besides, the growth inhibition is 0% in test [3] (setting [7]); 3% in test [3] (setting [8]); 99% (active) in test [3] (at 50.0 µM); -10% in test [4] (setting [7]); -7% in test [4] (setting [8]); 98% (active) in test [4] (at 50.0 µM). For the same molecule, the growth inhibition in test [5] (setting [7]) was 2%; in test [5] (setting [8]), 11%; in test [5] (at 50.0 µM) it was 99.2% (active); in test [6] (setting [7]), -2%; in test [6] (setting [8]) it was 7%; in test [6] (at 50.0 µM) it was 99% (active).
`C/C(=N/NC(N)=S)C(C)C`: the growth inhibition in test [1] (setting [7]) is 11%; in test [1] (setting [8]) it was 37%; in test [1] (at 50.0 µM), 14.3%; in test [2] (setting [7]), 2%; in test [2] (setting [8]), 2%; in test [2] (at 50.0 µM), -9.9%. Besides, the growth inhibition is 2% in test [3] (setting [7]); 3% in test [3] (setting [8]); -11.1% in test [3] (at 50.0 µM); 4% in test [4] (setting [7]); -5% in test [4] (setting [8]); 37.6% in test [4] (at 50.0 µM). Moreover, the growth inhibition in test [5] (setting [7]) was 1%; in test [5] (setting [8]) it was -3%; in test [5] (at 50.0 µM) it was 17.4%; in test [6] (setting [7]) it was 2%; in test [6] (setting [8]), -2%; in test [6] (at 50.0 µM), 4.8%.
Turning to `CCCCCCCCCCCC(=O)OC/C=C/COC(=O)c1ccccc1`, the growth inhibition in test [1] (setting [7]) is 2%; in test [1] (setting [8]), 23%; in test [1] (at 50.0 µM), 36%; in test [2] (setting [7]), -3%; in test [2] (setting [8]) it was 31%; in test [2] (at 50.0 µM) it was -5.05%. The growth inhibition in test [3] (setting [7]) is 1%; in test [3] (setting [8]) it was 69%; in test [3] (at 50.0 µM) it was 38.5%; in test [4] (setting [7]) it was 0%; in test [4] (setting [8]), 20%; in test [4] (at 50.0 µM) it was 69.3%. Besides, the growth inhibition in test [5] (setting [7]) is -5%; in test [5] (setting [8]), 46%; in test [5] (at 50.0 µM) it was 44%; in test [6] (setting [7]), -7%; in test [6] (setting [8]), 46%; in test [6] (at 50.0 µM) it was 5.35%.
On to `CCC(c1ccc(O)cc1)C(CC)c1ccc(O)c(CN(C)C)c1` (configuration not stated), for which the growth inhibition in test [1] (setting [7]) was 1%; in test [1] (setting [8]), 76% (active); in test [1] (at 50.0 µM) it was 66.8%; in test [2] (setting [7]), 0%; in test [2] (setting [8]), 74% (active); in test [2] (at 50.0 µM), 45.5%. Moreover, the growth inhibition in test [3] (setting [7]) was -6%; in test [3] (setting [8]), 98% (active); in test [3] (at 50.0 µM) it was 74.2% (active); in test [4] (setting [7]) it was -3%; in test [4] (setting [8]), 83% (active); in test [4] (at 50.0 µM) it was 42.6%. For the same molecule, the growth inhibition was -1% in test [5] (setting [7]); 83% (active) in test [5] (setting [8]); 36.5% in test [5] (at 50.0 µM); 2% in test [6] (setting [7]); 96% (active) in test [6] (setting [8]); 65.3% in test [6] (at 50.0 µM).
Take `COc1cc(C2C(Cl)C(=O)N2NC(=O)c2ccc(NC(C)=O)cc2)cc(OC)c1OC` (configuration not stated): the growth inhibition in test [1] (setting [7]) is 1%; in test [1] (setting [8]), -16%; in test [1] (at 50.0 µM), -8.6%; in test [2] (setting [7]), -9%; in test [2] (setting [8]), -16%; in test [2] (at 50.0 µM), -10.1%. The growth inhibition in test [3] (setting [7]) is -9%; in test [3] (setting [8]), -7%; in test [3] (at 50.0 µM) it was 8.15%; in test [4] (setting [7]) it was -16%; in test [4] (setting [8]), -5%; in test [4] (at 50.0 µM), 19.1%. In addition, the growth inhibition was 3% in test [5] (setting [7]); -2% in test [5] (setting [8]); -9.3% in test [5] (at 50.0 µM); -10% in test [6] (setting [7]); 3% in test [6] (setting [8]); 12.3% in test [6] (at 50.0 µM).
For the molecule `Cn1c(CCC2(C)Cc3ccccc3C(=O)O2)cc2ccccc2c1=O` (configuration not stated), the growth inhibition was 3% in test [1] (setting [7]); 31% in test [1] (setting [8]); 55.2% in test [1] (at 50.0 µM); -6% in test [2] (setting [7]); 48% in test [2] (setting [8]); 69.7% in test [2] (at 50.0 µM). Further, the growth inhibition in test [3] (setting [7]) was 0%; in test [3] (setting [8]) it was 79% (active); in test [3] (at 50.0 µM), 73.9% (active); in test [4] (setting [7]), -11%; in test [4] (setting [8]), 27%; in test [4] (at 50.0 µM), 28.4%. Moreover, the growth inhibition in test [5] (setting [7]) is -27%; in test [5] (setting [8]) it was 86% (active); in test [5] (at 50.0 µM) it was 75.3% (active); in test [6] (setting [7]) it was 2%; in test [6] (setting [8]), 48%; in test [6] (at 50.0 µM), 49%.
`Cc1cccc2c(CC(=O)O)cccc12`: the growth inhibition in test [1] (setting [7]) was -5%; in test [1] (setting [8]), 78% (active); in test [1] (at 50.0 µM), 78.7% (active); in test [2] (setting [7]), 7%; in test [2] (setting [8]) it was 82% (active); in test [2] (at 50.0 µM), 77.7% (active). Also, the growth inhibition in test [3] (setting [7]) was 1%; in test [3] (setting [8]) it was 81% (active); in test [3] (at 50.0 µM), 52.5%; in test [4] (setting [7]) it was 19%; in test [4] (setting [8]), 61%; in test [4] (at 50.0 µM), 71.8% (active). Besides, the growth inhibition in test [5] (setting [7]) is -1%; in test [5] (setting [8]) it was 95% (active); in test [5] (at 50.0 µM) it was 75% (active); in test [6] (setting [7]), 4%; in test [6] (setting [8]), 88% (active); in test [6] (at 50.0 µM), 78.5% (active).
For the molecule `CCOC(=O)/C=C(\CC(=O)OCC)C(=O)OCC`, the growth inhibition in test [1] (setting [7]) is -3%; in test [1] (setting [8]), 3%; in test [1] (at 50.0 µM) it was 99.5% (active); in test [2] (setting [7]), -1%; in test [2] (setting [8]), -8%; in test [2] (at 50.0 µM), 99.7% (active). The growth inhibition in test [3] (setting [7]) was -1%; in test [3] (setting [8]) it was 5%; in test [3] (at 50.0 µM) it was 99.2% (active); in test [4] (setting [7]), -3%; in test [4] (setting [8]), -6%; in test [4] (at 50.0 µM), 13.4%. Moreover, the growth inhibition in test [5] (setting [7]) was 4%; in test [5] (setting [8]), 25%; in test [5] (at 50.0 µM), 99.5% (active); in test [6] (setting [7]) it was -3%; in test [6] (setting [8]) it was -2%; in test [6] (at 50.0 µM), 99.3% (active).
